Results from PubChem BioAssay AID1159580 (chemical genetic matrix, 2015).
Out of some 5,500 compounds screened, about 2,000 (36%) were called active. Not shown: some 18% with an inconclusive outcome. Rule as the data show it: active = normalized growth mostly below about 0.91 (no sharp cut-off); inconclusive = no clear call, values can overlap the other calls; inactive = mostly above about 0.92. This is one part of the list.

Assay: chemical genetic growth profiling, strain panel (AID 1159580);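 also: tested at 20 µM; growth read once vehicle control cultures reached saturation at 30 °C; 1 = growth at the plate median or of vehicle wells; lower values mean less growth of the strain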
Conditions: S. cerevisiae deletion strains, growth OD
[1] = locus YAL013W, strain DEP1, hits give low values
[2] = locus YCL061C, strain MRC1, hits give low values
[3] = locus YDR150W, strain NUM1, hits give low values
[4] = locus YGR078C, strain PAC10, hits give low values
[5] = locus YGR229C, strain SMI1, hits give low values
[6] = locus YHR030C, strain SLT2, hits give low values
[7] = locus YNL153C, strain GIM3, hits give low values

Measured: normalized growth

COc1ccccc1NC(=O)N1CCCN(C(=O)c2cccs2)CC1
inactive: [1] 1.01 | locus YBR229C, strain ROT2, hits give low values 1.02 | [2] 1.02 | locus YDL101C, strain DUN1, hits give low values 1.03 | locus YDL134C, strain PPH21, hits give low values 1.01 | [3] 1.05 | locus YEL061C, strain CIN8, hits give low values 0.994 | [4] 1.01 | [5] 1.01 | [6] 1.03 | locus YHR087W, strain rtc3, hits give low values 0.986 | locus YJR043C, strain POL32, hits give low values 1.02 | locus YJR075W, strain HOC1, hits give low values 1.02 | locus YKL190W, strain CNB1, hits give low values 1.01 | locus YLR039C, strain RIC1, hits give low values 1.05 | locus YLR058C, strain SHM2 (second series), hits give low values 1 | locus YLR085C, strain ARP6, hits give low values 1.03 | locus YLR262C, strain YPT6, hits give low values 1.02 | locus YML094W, strain GIM5, hits give low values 1.02 | locus YMR219W, strain ESC1, hits give low values 1.01 | locus YMR263W, strain SAP30, hits give low values 1.04 | [7] 1.01 | locus YNL298W, strain CLA4 (second series), hits give low values 1.04 | locus YNL322C, strain KRE1, hits give low values 1.01 | locus YNR030W, strain Alg12, hits give low values 1.02 | locus YPL055C, strain LGE1, hits give low values 1.01 | locus YPL241C, strain CIN2, hits give low values 1.05 | locus YPR135W, strain CTF4, hits give low values 1.04

OC1CCCCC1N1CCC(c2ccccc2)CC1 (stereo not drawn)
inactive: [1] 0.998 | locus YAL021C, strain ccr4, hits give low values 0.998 | locus YAL026C, strain drs2, hits give low values 0.994 | locus YAL030W, strain snc1, hits give low values 0.992 | locus YAL040C, strain CLN3, hits give low values 0.998 | locus YBL061C, strain skt5, hits give low values 0.994 | locus YBR009C, strain hhf1, hits give low values 0.957 | locus YBR023C, strain chs3, hits give low values 0.999 | locus YBR171W, strain sec66, hits give low values 0.99 | locus YBR231C, strain swc5, hits give low values 0.993 | locus YBR279W, strain paf1, hits give low values 0.999 | locus YCL011C, strain gbp2, hits give low values 0.996 | locus YCL016C, strain dcc1, hits give low values 0.989 | locus YCL061C, strain MRC1 (second series), hits give low values 1.01 | [2] 0.993 | locus YCL069W, strain vba3, hits give low values 0.989 | locus YCR088W, strain abp1, hits give low values 0.983 | locus YDL005C, strain med2, hits give low values 0.992 | locus YDL040C, strain nat1, hits give low values 0.993 | locus YDR001C, strain nth1, hits give low values 0.984 | locus YDR069C, strain doa4, hits give low values 0.998 | locus YDR137W, strain rgp1, hits give low values 0.945 | [3] 1 | locus YDR159W, strain sac3, hits give low values 0.997 | locus YDR195W, strain ref2 0.941 | locus YDR297W, strain sur2, hits give low values 0.995 | locus YDR334W, strain swr1, hits give low values 0.996 | locus YDR335W, strain msn5, hits give low values 0.997 | locus YDR363W, strain ESC2, hits give low values 1.01 | locus YDR392W, strain spt3, hits give low values 0.902 | locus YEL003W, strain gim4, hits give low values 0.994 | locus YEL037C, strain rad23, hits give low values 0.99 | locus YEL061C, strain CIN8 (second series), hits give low values 0.989 | locus YER002W, strain NOP16, hits give low values 0.992 | locus YER015W, strain faa2, hits give low values 0.992 | locus YER016W, strain bim1, hits give low values 0.993 | locus YER111C, strain swi4, hits give low values 0.978 | locus YER155C, strain BEM2 (second series), hits give low values 0.96 | locus YFR010W, strain ubp6, hits give low values 0.988 | locus YGL167C, strain pmr1, hits give low values 0.986 | locus YGL173C, strain kem1, hits give low values 0.994 | locus YGL227W, strain vid30, hits give low values 0.988 | locus YGL240W, strain doc1, hits give low values 1.01 | locus YGL253W, strain hxk2, hits give low values 0.996 | [4] 1.01 | [5] 1.01 | locus YHR013C, strain ard1, hits give low values 0.941 | locus YHR027C, strain rpn1, hits give low values 0.988 | [6] 0.979 | locus YHR079C, strain IRE1, hits give low values 0.983 | locus YHR142W, strain chs7, hits give low values 1.01 | locus YJL092W, strain hpr5, hits give low values 0.989 | locus YJL095W, strain BCK1 (second series), hits give low values 0.993 | locus YJL095W, strain BCK1, hits give low values 0.984 | locus YJL115W, strain asf1, hits give low values 0.991 | locus YJL129C, strain trk1, hits give low values 1.02 | locus YJL154C, strain vps35, hits give low values 0.987 | locus YJL164C, strain tpk1, hits give low values 1 | locus YJL166W, strain qcr8, hits give low values 1 | locus YJL187C, strain SWE1, hits give low values 0.996 | locus YJR066W, strain TOR1, hits give low values 0.934 | locus YKL160W, strain elf1, hits give low values 1.02 | locus YKR026C, strain gcn3, hits give low values 0.975 | locus YKR091W, strain srl3, hits give low values 0.983 | locus YLL001W, strain dnm1, hits give low values 0.981 | locus YLL026W, hits give low values 0.995 | locus YLL041C, strain sdh2, hits give low values 0.99 | locus YLR027C, strain aat2, hits give low values 0.992 | locus YLR113W, strain HOG1, hits give low values 0.999 | locus YLR221C, strain rsa3, hits give low values 1.01 | locus YLR258W, strain gsy2, hits give low values 0.984 | locus YLR262C, strain YPT6 (second series), hits give low values 0.945 | locus YLR320W, strain mms22, hits give low values 0.998 | locus YLR342W, strain FKS1, hits give low values 0.981 | locus YLR357W, strain rsc2, hits give low values 0.979 | locus YLR370C, strain arc18, hits give low values 0.992 | locus YLR384C, strain iki3, hits give low values 0.983 | locus YML120C, strain ndi1, hits give low values 1.02 | locus YMR058W, strain fet3, hits give low values 0.999 | locus YMR125W, strain sto1, hits give low values 0.988 | locus YMR129W, hits give low values 0.985 | locus YMR205C, strain PFK2, hits give low values 0.953 | locus YMR231W, strain pep5, hits give low values 0.988 | locus YMR307W, strain GAS1, hits give low values 0.991 | locus YNL071W, strain lat1, hits give low values 0.999 | locus YNL128W, strain TEP1, hits give low values 0.978 | [7] 0.997 | locus YNL175C, strain NOP13, hits give low values 0.994 | locus YNL183C, strain NPR1, hits give low values 0.937 | locus YNL197C, strain WHI3, hits give low values 0.993 | locus YNL209W, strain ssb2, hits give low values 0.993 | locus YNL224C, strain SQS1, hits give low values 0.997 | locus YNL248C, strain rpa49, hits give low values 1.02 | locus YNL322C, strain KRE1 (second series), hits give low values 0.992 | locus YNR049C, strain mso1, hits give low values 0.989 | locus YOR001W, strain rrp6, hits give low values 1.01 | locus YOR070C, strain gyp1, hits give low values 0.992 | locus YOR080W, strain dia2, hits give low values 0.988 | locus YOR083W, strain WHI5 (second series), hits give low values 1 | locus YOR083W, strain WHI5, hits give low values 1.02 | locus YOR106W, strain vam3, hits give low values 1.02 | locus YOR231W, strain MKK1, hits give low values 0.986 | locus YOR265W, strain rbl2, hits give low values 0.993 | locus YOR270C, strain vph1, hits give low values 1 | locus YOR290C, strain snf2, hits give low values 0.911 | locus YPL051W, strain arl3, hits give low values 0.999 | locus YPL078C, strain atp4, hits give low values 1.01 | locus YPL106C, strain sse1, hits give low values 0.98 | locus YPL240C, strain hsp82, hits give low values 1 | locus YPL256C, strain CLN2, hits give low values 1
